# UBC9 SUMO inh: blocks human SUMOylation mediated by UBC9. AID 2006. HTRF SUMOylation assay, SAE1/SAE2 + UBC9, in vitro. 0.36% of 290,000 active. inhibition, % at 35 µM; in the data active = inhibition above about 50%, passing the limit was not always enough
# Target sequence (P63279 whole entry, looked up): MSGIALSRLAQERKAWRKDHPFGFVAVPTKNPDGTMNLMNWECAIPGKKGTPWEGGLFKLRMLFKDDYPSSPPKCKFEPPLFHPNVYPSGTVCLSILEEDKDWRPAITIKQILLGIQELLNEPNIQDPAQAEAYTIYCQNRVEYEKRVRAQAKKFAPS
# Cardio protect: modulators protecting cardiomyocytes from myocardial damage. AID 588492. protection from H2O2 cell death, % at 20 µM. 0.63% of 360,000 active. H9c2 cardiomyocytes, H2O2 injury protection, ATPLite, 2 h;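 active = compounds giving at least 50% protection of heart cells from peroxide-induced death in the single-dose screen, raw or plate-pattern-corrected value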;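 note: 0% = DMSO wells with peroxide and 100% = DMSO wells without peroxide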
# NTR1 ag: NTR1 (human) agonism. P30989. NTR1-U2OS beta-arrestin-GFP spot imaging, agonist mode. activation, % at 20 µM. 0.17% of 330,000 active. AID 493036;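 active = activation at or above 40% of the spot to cytoplasm intensity ratio, with at least 20 cells analyzed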;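 note: 0% = DMSO without peptide and 100% = 100 nM NTR1 peptide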
# Target sequence (P30989 whole entry, looked up): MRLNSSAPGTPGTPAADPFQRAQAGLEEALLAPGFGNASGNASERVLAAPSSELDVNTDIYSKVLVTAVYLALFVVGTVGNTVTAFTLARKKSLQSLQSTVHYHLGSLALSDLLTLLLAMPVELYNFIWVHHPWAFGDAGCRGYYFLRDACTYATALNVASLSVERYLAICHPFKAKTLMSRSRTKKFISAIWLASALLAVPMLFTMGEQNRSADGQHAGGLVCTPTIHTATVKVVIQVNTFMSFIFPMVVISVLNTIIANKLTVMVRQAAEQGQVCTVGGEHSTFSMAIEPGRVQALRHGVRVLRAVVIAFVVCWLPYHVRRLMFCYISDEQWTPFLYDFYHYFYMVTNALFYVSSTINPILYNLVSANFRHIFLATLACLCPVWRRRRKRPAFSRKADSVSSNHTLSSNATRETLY
# ALR inh: human ALR oxidase inhibition via reduced H2O2 | 3.8% of 290,000 active | P55789 | AID 485317 | purified ALR, DTT oxidation, H2O2 HRP-luminol luminescence | inhibition, % (no concentration beside the values);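 active = mean replicate inhibition above about 79%, with every replicate also reaching it, limit read from the data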
# * = called active by the depositor; . = not tested or not shown. An excerpt weighted towards active compounds, which were near 3.9% of everything screened.
SMILES,UBC9 SUMO inh,Cardio protect,NTR1 ag,ALR inh
O=C(CSc1nc(O)cc(=O)[nH]1)C1CC1,25.7,-4.6,0.7,85.8*
CN1C[C@@H]2[C@@H]3C(=O)N(C)C(=O)[C@@H]3[C@](Cc3ccccc3)(C1=O)N2C(=O)c1ccc(F)cc1,.,6.0,.,.
NC1=NC[C@H](Cc2ccccc2)N1CCCCC1CCCCC1,14.0,-21.8,12.4,-54.9
Cc1cccc2cc(C#N)c(N3CCN(C)CC3)nc12,26.3,4.5,0.2,-15.3
Nc1ccc(CCc2ccccn2)cc1,.,7.1,.,.
C=CCNc1cc(=O)n(Cc2ccccc2)c(=O)[nH]1,.,-1.3,0.7,0.7
COc1ccccc1CNC(=O)CS(=O)Cc1nc(-c2ccccc2C)oc1C (stereo not given),24.1,5.1,-1.1,99.2*
N#C/C(=C\c1ccc(F)c(F)c1)C(=O)NC1CCCCC1,10.1,3.7,1.9,97.8*
COc1ccc(CNC(=O)CS(=O)Cc2nc(-c3ccccc3C)oc2C)cc1 (stereo not given),25.5,-8.6,-1.5,99.2*
COc1ccc(-c2cc(C(=O)O)nc3ccc4ccccc4c23)cc1OC,24.0,-19.7,-0.1,22.5
COc1ccccc1C(=O)NCC(=O)OCC(=O)c1ccc(Cl)s1,.,-2.2,1.2,-3.4
Cc1nc2cc(N)ccc2n1-c1ccccc1,26.9,-3.6,0.1,99.1*
COc1cc(-c2nnc(SCC(=O)c3ccc(C)cc3)o2)cc(OC)c1OC,-1.5,13.9,10.7,-0.4
O=C(Nc1nc(-c2ccccc2)ns1)c1cccs1,2.3,-4.8,-1.4,87.8*
Clc1ccc(C2Nc3cccc4cccc(c34)N2)cc1,28.2,-0.5,1.6,-6.0
CCN1CCn2c3c(c4cc(C)ccc42)CCCC31 (stereo not given),12.3,-29.1,1.1,98.3*
CC(=O)N1CCN=C1SCc1cccc(F)c1,-1.5,-0.6,0.0,97.0*
CCc1ccccc1NC(=O)CN(C)C(=O)Cn1cnc2ccc(Cl)cc2c1=O,.,-6.5,-0.6,19.7
CC1OC(OCC2OC(Oc3c(-c4ccc(O)cc4)oc4cc(O)cc(O)c4c3=O)C(O)C(O)C2O)C(O)C(O)C1O (stereo not given),29.0,-0.1,-1.7,70.5
CC1(C)CCC(=O)C=C1Nc1ccc(F)c(Cl)c1,2.6,0.5,-1.2,11.9
Cc1sc2c(c1C)c(=O)n(-c1ccc(F)cc1)c(=O)n2CC(=O)NCc1ccco1,14.9,1.4,.,.
Cc1cc(C)c2nc(-c3ccccn3)cc(C(=O)NCc3ccco3)c2c1,36.6,13.4,0.6,89.1*
CN(C)c1ccc(/C=C/C(=O)c2ccc(O)cc2)cc1,.,-16.0,.,.
N#C/C(=C\c1ccc(F)c(Br)c1)C(=O)NC1CC1,0.2,10.2,1.3,0.6
Cc1ccc(C)c(-c2cc(C(=O)N/N=C/c3cccnc3)c3ccccc3n2)c1,-4.3,56.5*,2.3,-0.2
SMILES,UBC9 SUMO inh,Cardio protect,NTR1 ag,ALR inh
Cc1ccccc1C(=O)Nc1ccc(N2CCCC2)cc1,5.0,0.6,1.6,92.3*
COc1ccc(/C=C(\C#N)C(=O)OCC(=O)Nc2ccc(C(C)(C)C)cc2)cc1,-1.8,-6.9,6.2,.
COc1cc(/C=C2/C(=O)NN(c3cccc(Cl)c3)C2=O)cc(OC)c1O,-12.4,11.7,-0.1,91.0*
O=C(COc1ccc2ccccc2c1)Nc1nnc(-c2ccco2)s1,33.6,.,1.3,-7.1
Cc1ccc(CN2CC(C(=O)Nc3nnc(SCc4c(Cl)cccc4Cl)s3)CC2=O)cc1 (stereo not given),-8.9,-6.6,7.3,.
CCN=c1scc(C)n1/N=C/c1cc(Br)c(O)c(Br)c1,12.5,0.1,2.7,69.7
Cc1ccc(S(=O)(=O)NC(Cc2ccccc2)C(=O)NN)cc1 (stereo not given),4.8,2.6,-2.5,-7.2
COc1cc(NC(=O)CSc2c3c(nc4ccccc24)CCC3)cc(OC)c1OC,-3.9,19.5,-1.7,98.4*
c1ccc(Nc2c(-c3ccco3)nc3ccccn23)cc1,16.5,-0.8,6.5,98.2*
C=CCOc1ccc(/C=C2/C(=N)N3N=C(CC(=O)N4CCCC4)SC3=NC2=O)cc1OC,6.2,0.6,-1.2,98.8*
COc1ccc(-c2ccc3c(c2)S(=O)(=O)c2cccc(C(=O)NC[C@@H]4CCCO4)c2C3=O)cc1OC,.,63.2*,1.2,0.5
CCCCNC(=O)CSc1nc(O)c(Cc2ccc(OC)cc2)c(=O)[nH]1,35.4,1.5,-0.1,.
COc1cc(/C=C/C(=O)OCC(=O)Nc2ccccc2Sc2ccc(Cl)cc2)ccc1O,-12.2,-2.3,18.3,91.2*
CCOC(=O)c1cnc(-n2nc(C)cc2C)nc1NCCc1ccccc1,2.4,60.9*,8.4,-0.5
Cc1cc(C)c(NC(=S)NC(=O)c2ccccc2)cc1C,.,-13.5,.,.
Cc1ccc(N2C(=O)c3ccccc3NC2c2ccccc2O)cc1 (stereo not given),11.7,-5.9,3.5,26.7
Cc1ccc(C(=O)OCC(=O)NCCc2ccccc2)cc1S(=O)(=O)N1CCOCC1,.,-1.5,0.0,-49.2
CCOc1cc(/C=N/O)ccc1OCc1ccc(C)cc1,-25.7,-1.1,2.9,98.0*
COc1ccccc1/C=N/N1C(=O)C2C3C=CC(CC3)C2C1=O (stereo not given),-1.6,4.5,1.5,-6.8
CC1CCN(C(=O)c2ccc(S(=O)(=O)Cc3cccc(F)c3)c([N+](=O)[O-])c2)CC1,8.0,-6.4,0.6,-0.6
CCOC(=O)c1ccc(NC(=O)c2nc[nH]c2C(=O)NCCCNC(=O)c2[nH]cnc2C(=O)Nc2ccc(C(=O)OCC)cc2)cc1,.,44.5,4.3,-4.2
c1c2c(cc3sc(N4CCCCC4)nc13)OCO2,-24.7,-28.3,11.3,98.7*
O=S(=O)(Nc1ccc(O)c2ncccc12)c1ccccc1F,.,59.8*,.,.
COC(=O)c1c(N)n(-c2ccc(N3CCOCC3)cc2)c2nc3ccccc3nc12,51.6*,.,.,.
COc1ccc(NC(=O)N(C)[C@H]2C[C@H]3c4[nH]c5ccc(-c6ccc7c(c6)OCO7)cc5c4CCN3C[C@H]2[C@H](C)O)cc1,.,54.3*,.,.
SMILES,UBC9 SUMO inh,Cardio protect,NTR1 ag,ALR inh
COc1ccccc1/C=C/C=N/n1c(-c2ccc(F)cc2)n[nH]c1=S,6.0,-0.5,8.4,29.1
CCCCc1nnc(NC(=O)CSc2nc(O)c(Cc3ccccc3)c(=O)[nH]2)s1,-18.3,6.7,1.8,99.0*
Cc1c(Cc2ccccc2)c(=O)oc2cc(O)cc(O)c12,15.2,-4.4,-0.2,77.6*
COC(=O)CN1C(=O)C(O)(CC(=O)c2ccc(Br)cc2)c2ccccc21 (stereo not given),11.5,2.1,-1.5,96.5*
C=C[C@@]1(C)CC(=O)[C@]2(O)[C@@]3(C)[C@@H](O)CCC(C)(C)[C@@H]3[C@H](OC(C)=O)[C@H](O)[C@@]2(C)O1,.,8.8,-1.1,-38.4
Cc1nc2sc(C(c3ccco3)N3CCN(c4cccc(Cl)c4)CC3)c(O)n2n1 (stereo not given),-1.0,-1.0,3.7,17.3
CC(=O)Nc1cccc(NC(=O)CCn2cnc3cc(C)c(C)cc32)c1,12.4,-5.2,-0.8,4.4
Cc1ccc(C)c(OCCC(=O)OCC(=O)N(C)c2c(N)n(Cc3ccccc3)c(=O)[nH]c2=O)c1,.,3.7,-1.2,-7.7
Cc1ccc(NC(=O)c2ccc(OC(=O)COc3ccc(Cl)cc3C)cc2)cc1,2.4,-5.8,-0.6,-6.7
O=C(N/N=C/c1coc2ccccc2c1=O)c1cc(Br)c(O)c(Br)c1,2.0,-6.2,0.1,97.8*
O=C(O)C(=O)/C(=C\c1ccc([N+](=O)[O-])cc1)c1ccc2ccccc2n1,12.1,-8.1,-0.1,.

# Screening results: PubChem, several laboratories
